# Where a name gives a salt, the structure may show the parent alone.
# How the values were obtained:
# Conditions in all cases: 10 µM; exposure time 6 h
# [1] = tested on: Danio rerio larvae (5 dpf); assay: difference in excitability vs DMSO (percentage points); higher = more excitable than DMSO
# In short: (§1)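 Wild-type zebrafish larvae at 5 dpf were kept in 96-well plates and exposed for 6 h to 100 µL egg water holding library compound at a final concentration of 10 µM. From 3 h into exposure, the plates were held at 28.5 ℃ and photographed every 6 s through a 3-h programme of moving lines and 100 ms, 400Hz tones. Each behaviour was scored by Z-LaP Tracker, a DeepLabCut model, and averaged over 48 larvae per compound. Every value gives the compound mean minus the vehicle control mean, in percentage points.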
# [2] = tested on: Danio rerio larvae (5 dpf); assay: difference in startle response vs DMSO (percentage points); higher = stronger startle than DMSO
# In short: as §1
# [3] = tested on: Danio rerio larvae (5 dpf); assay: difference in activity during first hour vs DMSO (percentage points); higher = more activity than DMSO
# In short: as §1
# [4] = tested on: Danio rerio larvae (5 dpf); assay: difference in habituation to acoustic stimuli vs DMSO (percentage points); higher = more habituation than DMSO
# In short: as §1
# [5] = tested on: Danio rerio larvae (5 dpf); assay: difference in combined optomotor response to red, green and blue moving lines vs DMSO (percentage points); higher = stronger optomotor response than DMSO
# In short: as §1
Structure (SMILES),difference in excitability [1],difference in startle response [2],difference in activity during first hour [3],difference in habituation to acoustic stimuli [4],difference [5]
Cn1cnc2c(F)c(Nc3ccc(Br)cc3F)c(C(=O)NOCCO)cc21 [Binimetinib],-0.212,-0.502,15.3,-0.78,7.07
Cc1cc(C(=O)NNCc2ccccc2)no1 [Isocarboxazid],9.42,3.52,-14,-2.77,4.57
O=C(O)C1(C(=O)O)CCC1.[NH2-].[NH2-].[Pt+2] [Carboplatin],-3.06,-1.15,-11.9,0.48,-2.73
CN(C)CCc1c[nH]c2ccc(Cn3cncn3)cc12 [Rizatriptan (benzoate salt)],9.6,-1.93,6.28,2.81,7.91
Clc1ccc(C(Cn2ccnc2)OCc2csc3c(Cl)cccc23)c(Cl)c1 (stereo not given) [Sertaconazole (nitrate)],4.31,-8.13,-18.2,-10,-11.3
OCCN1CCN(CCCN2c3ccccc3Sc3ccc(C(F)(F)F)cc32)CC1 [Fluphenazine (hydrochloride)],23.3,5.93,15.6,-10.4,-5.63
CN[C@H]1CC[C@@H](c2ccc(Cl)c(Cl)c2)c2ccccc21 [Sertraline (hydrochloride)],8.65,9.23,-22.3,-4.17,-15.1
Cc1nc(Nc2ncc(C(=O)Nc3c(C)cccc3Cl)s2)cc(N2CCN(CCO)CC2)n1 [Dasatinib],11.4,-1.6,-4.95,1.58,-0.962
CC(C)C(=O)Nc1ccc([N+](=O)[O-])c(C(F)(F)F)c1 [Flutamide],2.83,-7,-6.35,-14.3,-13.7
Nc1nc2ccc(OC(F)(F)F)cc2s1 [Riluzole (hydrochloride)],12.7,-2.33,7.76,3.2,11.9
CN(C)[C@@H]1C(O)=C(C(N)=O)C(=O)[C@@]2(O)C(O)=C3C(=O)c4c(O)ccc(Cl)c4[C@@H](O)[C@H]3C[C@@H]12 [Demeclocycline (hydrochloride)],12.9,-2.29,4.59,7.81,2.94

# Reference: the supplement of paper PMC10515830
